Test results: ChEMBL document CHEMBL1961873, “Compounds: GSK PKIS; Assays: Nanosyn kinase panel” (2012)

Assays:
[1] = target: Serine/threonine-protein kinase MARK2 (Homo sapiens) (UniProt Q7KZI7); details: at 1 µM
[2] = target: PAS domain-containing serine/threonine-protein kinase (Homo sapiens) (UniProt Q96RG2); details: at 0.1 µM
[3] = target: PAS domain-containing serine/threonine-protein kinase (Homo sapiens) (UniProt Q96RG2); details: at 1 µM
[4] = target: Phosphorylase b kinase gamma catalytic chain, skeletal muscle/heart isoform (Homo sapiens) (UniProt Q16816); details: at 0.1 µM
[5] = target: Phosphorylase b kinase gamma catalytic chain, skeletal muscle/heart isoform (Homo sapiens) (UniProt Q16816); details: at 1 µM
[6] = target: T1, Phosphorylase b kinase gamma catalytic chain, liver/testis isoform (Homo sapiens) (UniProt P15735); details: at 0.1 µM
T1 sequence (whole entry): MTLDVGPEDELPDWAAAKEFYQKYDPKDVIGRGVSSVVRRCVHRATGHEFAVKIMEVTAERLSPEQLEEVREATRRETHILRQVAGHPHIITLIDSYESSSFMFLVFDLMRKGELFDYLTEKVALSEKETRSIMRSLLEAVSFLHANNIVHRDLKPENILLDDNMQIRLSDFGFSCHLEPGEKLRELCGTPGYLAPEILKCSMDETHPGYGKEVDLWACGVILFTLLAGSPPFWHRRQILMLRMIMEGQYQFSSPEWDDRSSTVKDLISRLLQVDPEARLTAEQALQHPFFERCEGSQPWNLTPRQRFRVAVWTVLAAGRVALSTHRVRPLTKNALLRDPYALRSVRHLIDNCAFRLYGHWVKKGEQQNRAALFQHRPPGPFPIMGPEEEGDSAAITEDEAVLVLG

[7] = target: T1, Phosphorylase b kinase gamma catalytic chain, liver/testis isoform (Homo sapiens); details: at 1 µM
[8] = target: Serine/threonine-protein kinase pim-1 (Homo sapiens) (UniProt P11309); details: at 0.1 µM
[9] = target: Serine/threonine-protein kinase pim-1 (Homo sapiens) (UniProt P11309); details: at 1 µM
[10] = target: Serine/threonine-protein kinase pim-2 (Homo sapiens) (UniProt Q9P1W9); details: at 0.1 µM
[11] = target: Serine/threonine-protein kinase pim-2 (Homo sapiens) (UniProt Q9P1W9); details: at 1 µM
[12] = target: Serine/threonine-protein kinase pim-3 (Homo sapiens) (UniProt Q86V86); details: at 0.1 µM
[13] = target: Serine/threonine-protein kinase pim-3 (Homo sapiens) (UniProt Q86V86); details: at 1 µM
[14] = target: T2, MAP kinase-activated protein kinase 5 (Homo sapiens) (UniProt Q8IW41); details: at 0.1 µM
T2 sequence (whole entry): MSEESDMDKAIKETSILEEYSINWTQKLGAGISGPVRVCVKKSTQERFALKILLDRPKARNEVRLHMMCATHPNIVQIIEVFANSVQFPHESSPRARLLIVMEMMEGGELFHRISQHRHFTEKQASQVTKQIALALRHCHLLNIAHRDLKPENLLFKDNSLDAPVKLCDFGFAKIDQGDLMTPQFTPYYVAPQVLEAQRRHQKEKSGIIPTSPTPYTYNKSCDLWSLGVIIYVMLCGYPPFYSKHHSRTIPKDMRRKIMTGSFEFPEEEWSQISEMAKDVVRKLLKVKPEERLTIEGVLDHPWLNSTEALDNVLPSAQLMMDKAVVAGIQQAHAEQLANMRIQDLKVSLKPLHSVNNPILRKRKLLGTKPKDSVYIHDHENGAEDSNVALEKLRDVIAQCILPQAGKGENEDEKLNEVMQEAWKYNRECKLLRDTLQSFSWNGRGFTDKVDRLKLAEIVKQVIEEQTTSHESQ

[15] = target: T2, MAP kinase-activated protein kinase 5 (Homo sapiens); details: at 1 µM
[16] = target: Serine/threonine-protein kinase SIK1 (Homo sapiens) (UniProt P57059); details: at 0.1 µM
[17] = target: Serine/threonine-protein kinase SIK1 (Homo sapiens) (UniProt P57059); details: at 1 µM
[18] = target: Serine/threonine-protein kinase SIK2 (Homo sapiens) (UniProt Q9H0K1); details: at 0.1 µM
[19] = target: Serine/threonine-protein kinase SIK2 (Homo sapiens) (UniProt Q9H0K1); details: at 1 µM
[20] = target: T3, Serine/threonine-protein kinase TBK1 (Homo sapiens) (UniProt Q9UHD2); details: at 0.1 µM;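 further: values are the mean TBK1 inhibition, taken from the GSK PKIS screening data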
T3 sequence (whole entry): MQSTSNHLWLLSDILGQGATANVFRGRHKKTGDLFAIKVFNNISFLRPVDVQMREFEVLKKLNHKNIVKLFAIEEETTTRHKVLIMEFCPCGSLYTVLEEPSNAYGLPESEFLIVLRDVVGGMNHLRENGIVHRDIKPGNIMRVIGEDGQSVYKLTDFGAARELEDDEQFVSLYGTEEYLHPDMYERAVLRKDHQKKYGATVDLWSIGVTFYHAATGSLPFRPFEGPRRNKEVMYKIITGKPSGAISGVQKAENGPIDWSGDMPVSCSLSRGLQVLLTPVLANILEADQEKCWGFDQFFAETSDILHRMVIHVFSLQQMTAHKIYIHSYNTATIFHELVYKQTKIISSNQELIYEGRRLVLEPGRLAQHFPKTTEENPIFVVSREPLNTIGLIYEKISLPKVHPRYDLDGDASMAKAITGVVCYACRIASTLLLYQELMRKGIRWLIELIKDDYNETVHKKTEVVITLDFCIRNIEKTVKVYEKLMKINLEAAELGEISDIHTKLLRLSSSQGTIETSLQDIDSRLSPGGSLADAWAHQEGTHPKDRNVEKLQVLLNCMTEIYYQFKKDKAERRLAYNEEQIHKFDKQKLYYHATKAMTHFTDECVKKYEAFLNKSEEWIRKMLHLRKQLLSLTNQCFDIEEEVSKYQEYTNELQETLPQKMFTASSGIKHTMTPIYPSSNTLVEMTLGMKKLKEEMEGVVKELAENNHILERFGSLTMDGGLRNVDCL

Sequence of PAS domain-containing serine/threonine-protein kinase (Homo sapiens) (Q96RG2 whole entry, the tested form may be a part, canonical isoform): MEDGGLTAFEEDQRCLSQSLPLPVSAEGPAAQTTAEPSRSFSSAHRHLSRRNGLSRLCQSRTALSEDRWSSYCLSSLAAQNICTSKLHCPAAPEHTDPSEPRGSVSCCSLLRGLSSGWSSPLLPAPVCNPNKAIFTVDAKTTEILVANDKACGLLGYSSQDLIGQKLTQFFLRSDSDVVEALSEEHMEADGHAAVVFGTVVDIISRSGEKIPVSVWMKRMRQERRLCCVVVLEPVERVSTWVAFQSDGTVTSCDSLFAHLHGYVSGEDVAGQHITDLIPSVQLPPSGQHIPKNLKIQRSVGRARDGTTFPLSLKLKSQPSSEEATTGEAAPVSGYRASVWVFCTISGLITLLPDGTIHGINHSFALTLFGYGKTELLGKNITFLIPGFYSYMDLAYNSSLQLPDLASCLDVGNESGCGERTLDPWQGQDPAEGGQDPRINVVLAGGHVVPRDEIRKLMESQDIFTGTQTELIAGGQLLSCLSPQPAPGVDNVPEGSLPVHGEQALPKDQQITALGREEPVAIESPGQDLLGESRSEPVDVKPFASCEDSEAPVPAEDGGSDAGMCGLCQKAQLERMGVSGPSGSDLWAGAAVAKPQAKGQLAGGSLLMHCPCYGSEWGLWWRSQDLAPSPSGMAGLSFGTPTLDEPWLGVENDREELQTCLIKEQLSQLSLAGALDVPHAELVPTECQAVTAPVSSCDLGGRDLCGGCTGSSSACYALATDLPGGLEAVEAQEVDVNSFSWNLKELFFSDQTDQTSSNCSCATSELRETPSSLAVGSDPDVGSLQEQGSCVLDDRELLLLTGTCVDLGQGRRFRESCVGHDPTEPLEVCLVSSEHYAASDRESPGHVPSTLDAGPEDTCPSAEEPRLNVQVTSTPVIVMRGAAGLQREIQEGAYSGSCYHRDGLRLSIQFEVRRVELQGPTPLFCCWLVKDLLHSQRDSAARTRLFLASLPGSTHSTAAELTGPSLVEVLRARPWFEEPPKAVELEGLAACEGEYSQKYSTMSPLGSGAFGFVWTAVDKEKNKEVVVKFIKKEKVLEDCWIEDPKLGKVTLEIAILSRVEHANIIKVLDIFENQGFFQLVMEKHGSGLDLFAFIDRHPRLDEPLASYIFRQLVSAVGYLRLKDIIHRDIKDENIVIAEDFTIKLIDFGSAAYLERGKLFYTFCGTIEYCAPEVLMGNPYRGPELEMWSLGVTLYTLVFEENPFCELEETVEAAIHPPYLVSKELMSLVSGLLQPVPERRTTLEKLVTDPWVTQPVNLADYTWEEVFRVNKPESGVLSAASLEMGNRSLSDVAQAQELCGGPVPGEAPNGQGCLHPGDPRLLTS
Sequence of Serine/threonine-protein kinase pim-1 (Homo sapiens) (P11309 whole entry, looked up): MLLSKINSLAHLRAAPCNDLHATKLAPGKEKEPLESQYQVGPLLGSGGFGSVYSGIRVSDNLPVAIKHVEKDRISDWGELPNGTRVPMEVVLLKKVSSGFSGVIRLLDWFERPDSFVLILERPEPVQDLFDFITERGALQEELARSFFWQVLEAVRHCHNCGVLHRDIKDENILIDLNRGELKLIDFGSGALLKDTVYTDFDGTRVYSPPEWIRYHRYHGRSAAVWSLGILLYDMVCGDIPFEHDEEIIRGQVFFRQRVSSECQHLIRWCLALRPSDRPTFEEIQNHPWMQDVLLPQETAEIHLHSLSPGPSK
Sequence of Serine/threonine-protein kinase SIK2 (Homo sapiens) (Q9H0K1 whole entry, looked up): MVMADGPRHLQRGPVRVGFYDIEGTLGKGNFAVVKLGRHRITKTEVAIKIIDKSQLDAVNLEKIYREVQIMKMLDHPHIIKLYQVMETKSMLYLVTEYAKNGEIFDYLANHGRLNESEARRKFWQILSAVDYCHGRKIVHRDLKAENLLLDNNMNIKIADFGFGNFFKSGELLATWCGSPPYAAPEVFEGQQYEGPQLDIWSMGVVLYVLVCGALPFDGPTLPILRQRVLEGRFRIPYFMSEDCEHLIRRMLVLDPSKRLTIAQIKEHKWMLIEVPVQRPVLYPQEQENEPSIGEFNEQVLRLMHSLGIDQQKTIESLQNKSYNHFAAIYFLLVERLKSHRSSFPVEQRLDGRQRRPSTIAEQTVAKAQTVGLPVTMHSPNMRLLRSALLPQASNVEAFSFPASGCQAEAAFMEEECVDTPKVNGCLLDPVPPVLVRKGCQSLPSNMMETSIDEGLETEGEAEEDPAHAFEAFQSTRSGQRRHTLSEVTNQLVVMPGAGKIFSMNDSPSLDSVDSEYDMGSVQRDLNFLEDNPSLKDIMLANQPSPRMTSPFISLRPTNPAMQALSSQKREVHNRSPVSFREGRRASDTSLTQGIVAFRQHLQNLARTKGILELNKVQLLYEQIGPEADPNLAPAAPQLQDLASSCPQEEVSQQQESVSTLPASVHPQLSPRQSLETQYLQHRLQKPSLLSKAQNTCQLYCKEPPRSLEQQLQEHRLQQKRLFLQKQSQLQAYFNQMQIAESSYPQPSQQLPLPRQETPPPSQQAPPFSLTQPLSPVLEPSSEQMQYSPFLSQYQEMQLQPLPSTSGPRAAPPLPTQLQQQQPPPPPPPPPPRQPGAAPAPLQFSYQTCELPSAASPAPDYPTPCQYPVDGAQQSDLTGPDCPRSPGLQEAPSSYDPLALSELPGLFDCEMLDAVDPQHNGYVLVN
Sequence of Serine/threonine-protein kinase MARK2 (Homo sapiens) (Q7KZI7 whole entry, the tested form may be a part): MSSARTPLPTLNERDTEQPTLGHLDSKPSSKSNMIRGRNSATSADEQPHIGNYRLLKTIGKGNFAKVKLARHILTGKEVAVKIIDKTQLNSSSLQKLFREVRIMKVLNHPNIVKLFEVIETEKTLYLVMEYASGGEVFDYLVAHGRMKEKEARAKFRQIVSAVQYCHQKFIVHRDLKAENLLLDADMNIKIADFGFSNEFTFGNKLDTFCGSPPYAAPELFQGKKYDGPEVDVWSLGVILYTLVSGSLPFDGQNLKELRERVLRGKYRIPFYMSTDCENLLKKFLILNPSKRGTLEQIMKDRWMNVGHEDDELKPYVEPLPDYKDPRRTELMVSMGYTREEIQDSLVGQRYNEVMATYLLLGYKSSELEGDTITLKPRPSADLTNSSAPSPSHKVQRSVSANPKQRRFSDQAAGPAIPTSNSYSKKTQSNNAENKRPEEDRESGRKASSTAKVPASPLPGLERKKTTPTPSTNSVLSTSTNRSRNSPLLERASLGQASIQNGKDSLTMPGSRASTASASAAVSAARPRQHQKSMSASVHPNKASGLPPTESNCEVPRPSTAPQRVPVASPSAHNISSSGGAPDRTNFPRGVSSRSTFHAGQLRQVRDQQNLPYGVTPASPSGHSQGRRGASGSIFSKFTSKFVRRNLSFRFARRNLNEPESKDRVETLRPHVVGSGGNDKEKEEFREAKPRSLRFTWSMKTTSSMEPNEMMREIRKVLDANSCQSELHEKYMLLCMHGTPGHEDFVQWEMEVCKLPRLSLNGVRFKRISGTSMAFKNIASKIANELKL
Sequence of Phosphorylase b kinase gamma catalytic chain, skeletal muscle/heart isoform (Homo sapiens) (Q16816 whole entry, looked up, canonical isoform): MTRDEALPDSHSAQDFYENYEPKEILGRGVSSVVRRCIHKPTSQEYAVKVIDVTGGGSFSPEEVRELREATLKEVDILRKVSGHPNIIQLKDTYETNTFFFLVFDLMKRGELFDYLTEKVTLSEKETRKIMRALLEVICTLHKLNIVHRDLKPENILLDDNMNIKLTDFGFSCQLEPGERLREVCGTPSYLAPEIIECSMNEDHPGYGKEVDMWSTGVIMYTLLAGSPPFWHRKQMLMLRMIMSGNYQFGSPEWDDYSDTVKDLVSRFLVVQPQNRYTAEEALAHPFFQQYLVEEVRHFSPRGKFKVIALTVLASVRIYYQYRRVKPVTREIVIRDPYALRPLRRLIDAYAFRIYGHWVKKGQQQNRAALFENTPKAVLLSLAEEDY
Sequence of Serine/threonine-protein kinase pim-2 (Homo sapiens) (Q9P1W9 whole entry, looked up): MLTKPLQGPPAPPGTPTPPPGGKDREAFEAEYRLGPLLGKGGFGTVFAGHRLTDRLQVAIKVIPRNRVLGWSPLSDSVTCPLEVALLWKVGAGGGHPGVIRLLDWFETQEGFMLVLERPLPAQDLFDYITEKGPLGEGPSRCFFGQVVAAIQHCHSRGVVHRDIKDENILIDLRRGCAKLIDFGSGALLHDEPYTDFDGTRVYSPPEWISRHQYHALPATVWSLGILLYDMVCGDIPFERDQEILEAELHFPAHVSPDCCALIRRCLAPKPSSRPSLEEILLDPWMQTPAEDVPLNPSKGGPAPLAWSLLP

O=S(=O)(CCOCc1ccc(-c2ccc3ncnc(Nc4ccc(OCc5cccc(F)c5)c(Cl)c4)c3c2)o1)c1ccccc1
inhibition [1]: 3.35% | inhibition [2]: -0.23% | inhibition [3]: -0.13% | inhibition [4]: 1.12% | inhibition [5]: 5.02% | inhibition [6]: 1.75% | inhibition [7]: -0.77% | inhibition [8]: 1.1% | inhibition [9]: 2.1% | inhibition [10]: 0.88% | inhibition [11]: 2.24% | inhibition [12]: 0.82% | inhibition [13]: 2.26% | inhibition [14]: 0.61% | inhibition [15]: 0.15% | inhibition [16]: 3.79% | inhibition [17]: 5.54% | inhibition [18]: 0.88% | inhibition [19]: 1.15% | inhibition [20]: 0.12%

N#Cc1cccc(Nc2nccc(-c3cnn4ncccc34)n2)c1
inhibition [1]: 9.5% | inhibition [2]: 0.25% | inhibition [3]: 0.01% | inhibition [4]: 15.8% | inhibition [5]: 58.3% | inhibition [6]: 7.04% | inhibition [7]: 22.2% | inhibition [8]: 1.44% | inhibition [9]: 12.4% | inhibition [10]: 0.59% | inhibition [11]: 7.85% | inhibition [12]: 4.41% | inhibition [13]: 34% | inhibition [14]: 1.48% | inhibition [15]: 4.15% | inhibition [16]: 8.01% | inhibition [17]: 15.1% | inhibition [18]: 4.44% | inhibition [19]: 11.9% | inhibition [20]: 1.58%

CCn1c(-c2nonc2N)nc2ccc(F)cc21
inhibition [1]: -0.64% | inhibition [2]: 1.69% | inhibition [3]: 0.49% | inhibition [4]: 6.81% | inhibition [5]: 7.3% | inhibition [6]: 7.81% | inhibition [7]: 12.6% | inhibition [8]: 0.08% | inhibition [9]: 1.85% | inhibition [10]: -0.12% | inhibition [11]: 0.34% | inhibition [12]: -0.77% | inhibition [13]: 4.99% | inhibition [14]: 2.78% | inhibition [15]: 4.45% | inhibition [16]: 4.96% | inhibition [17]: 8.41% | inhibition [18]: 7.14% | inhibition [19]: 12.5% | inhibition [20]: 5.18%

COc1cccc(-n2nc(C)c3c(N/N=C(\C)c4ccncc4)ncnc32)c1
inhibition [1]: 0.88% | inhibition [2]: 1.38% | inhibition [3]: 0.57% | inhibition [4]: 0.48% | inhibition [5]: 2.64% | inhibition [6]: 0.83% | inhibition [7]: 0.29% | inhibition [8]: -0.49% | inhibition [9]: 0.18% | inhibition [10]: -0.5% | inhibition [11]: -0.42% | inhibition [12]: -0.59% | inhibition [13]: -1.03% | inhibition [14]: -0.18% | inhibition [15]: -0.64% | inhibition [16]: 1.56% | inhibition [17]: 3.69% | inhibition [18]: 0.4% | inhibition [19]: -0.38% | inhibition [20]: -0.16%

Nc1nccc(C#Cc2cncnc2Nc2ccc(OCc3cccc(F)c3)c(Cl)c2)n1
inhibition [1]: 8.86% | inhibition [2]: -0.05% | inhibition [3]: -3.04% | inhibition [4]: 6.86% | inhibition [5]: 27.5% | inhibition [6]: 4.05% | inhibition [7]: 2.05% | inhibition [8]: 1.29% | inhibition [9]: 1.16% | inhibition [10]: 0.62% | inhibition [11]: 1.29% | inhibition [12]: -0.87% | inhibition [13]: -1.09% | inhibition [14]: 0.74% | inhibition [15]: -0.01% | inhibition [16]: 5.03% | inhibition [17]: 6.42% | inhibition [18]: 5.11% | inhibition [19]: 8.28% | inhibition [20]: 4.36%

CN(C)C(=O)O[C@@H]1CN[C@@H](C#Cc2cc3ncnc(Nc4ccc(OCc5cccc(F)c5)c(Cl)c4)c3s2)C1
inhibition [1]: 1.06% | inhibition [2]: -0.1% | inhibition [3]: -0.12% | inhibition [4]: 0.51% | inhibition [5]: -3.21% | inhibition [6]: 1.07% | inhibition [7]: -1.09% | inhibition [8]: 1.41% | inhibition [9]: 0.48% | inhibition [10]: 0.15% | inhibition [11]: 0.58% | inhibition [12]: -0.21% | inhibition [13]: -1.29% | inhibition [14]: -0.43% | inhibition [15]: -2.16% | inhibition [16]: 0.03% | inhibition [17]: 3.96% | inhibition [18]: -0.41% | inhibition [19]: 10.1% | inhibition [20]: 4.03%

NS(=O)(=O)c1cccc(-c2cc3ccncc3cc2OCc2ccccc2)c1
inhibition [1]: 4.78% | inhibition [2]: 0.61% | inhibition [3]: -0.76% | inhibition [4]: 4.05% | inhibition [5]: 7.24% | inhibition [6]: 4.91% | inhibition [7]: 3.55% | inhibition [8]: 1.01% | inhibition [9]: 0.91% | inhibition [10]: 0.27% | inhibition [11]: 0.25% | inhibition [12]: -1.15% | inhibition [13]: -3.18% | inhibition [14]: 1.74% | inhibition [15]: 0.61% | inhibition [16]: 0.44% | inhibition [17]: 5.64% | inhibition [18]: 1.16% | inhibition [19]: 3.39% | inhibition [20]: 2.28%

NC(=O)c1cccc(Nc2nccc(Nc3cccc(F)c3)n2)c1
inhibition [1]: 3.47% | inhibition [2]: 1.27% | inhibition [3]: 0.17% | inhibition [4]: -0.51% | inhibition [5]: 3.35% | inhibition [6]: 1.29% | inhibition [7]: 0.54% | inhibition [8]: -0.04% | inhibition [9]: -0.4% | inhibition [10]: -0.05% | inhibition [11]: 0.31% | inhibition [12]: 0.13% | inhibition [13]: 2% | inhibition [14]: 0.33% | inhibition [15]: -0.56% | inhibition [16]: 9.14% | inhibition [17]: 37% | inhibition [18]: 7.47% | inhibition [19]: 25.1% | inhibition [20]: 1.55%

C[C@@H](Oc1cc(-n2cnc3ccc(OCC4CCN(C)CC4)cc32)sc1C(N)=O)c1ccccc1C(F)(F)F
inhibition [1]: 43.4% | inhibition [2]: 1.41% | inhibition [3]: 2.84% | inhibition [4]: 1.57% | inhibition [5]: 7.24% | inhibition [6]: -1.2% | inhibition [7]: 10.8% | inhibition [8]: 18.7% | inhibition [9]: 68.4% | inhibition [10]: 0.26% | inhibition [11]: 1.56% | inhibition [12]: 8.51% | inhibition [13]: 47.6% | inhibition [14]: -0.8% | inhibition [15]: -1.08% | inhibition [16]: 13.5% | inhibition [17]: 65.6% | inhibition [18]: 6.88% | inhibition [19]: 30.3% | inhibition [20]: -2.73%

c1ccc(Nc2ncc(-c3ccccc3)o2)cc1
inhibition [1]: 2.64% | inhibition [2]: -0.05% | inhibition [3]: -0.71% | inhibition [4]: 2.61% | inhibition [5]: 10.9% | inhibition [6]: 6.62% | inhibition [7]: 6.17% | inhibition [8]: 1.47% | inhibition [9]: 3.45% | inhibition [10]: -1.31% | inhibition [11]: -0.45% | inhibition [12]: 0.11% | inhibition [13]: 2.31% | inhibition [14]: 2.01% | inhibition [15]: 1.68% | inhibition [16]: 3.63% | inhibition [17]: 12.6% | inhibition [18]: 7.32% | inhibition [19]: 13.8% | inhibition [20]: 5.72%

CS(=O)(=O)Nc1cccc(-c2ccc3c(NC(=O)C4CC4)n[nH]c3c2)c1
inhibition [1]: 2.88% | inhibition [2]: 0.72% | inhibition [3]: -0.4% | inhibition [4]: 3.02% | inhibition [5]: 6.04% | inhibition [6]: 2.36% | inhibition [7]: -0.09% | inhibition [8]: 0.69% | inhibition [9]: 0.43% | inhibition [10]: 0.5% | inhibition [11]: 1.38% | inhibition [12]: -0.62% | inhibition [13]: -2.53% | inhibition [14]: 0.1% | inhibition [15]: -1.16% | inhibition [16]: -0.72% | inhibition [17]: 5.25% | inhibition [18]: -2.65% | inhibition [19]: 9.32% | inhibition [20]: -0.1%
